# Measured values from PubChem BioAssay.
# For some of these results: Measured potencies and affinities stand elsewhere. Results filed as inconclusive are left out. Active and inactive are the calls of the source. Unless noted, the rule behind the calls is not given here.
# Legend:
# [1] = system: XIP peptide (Xip251-270) binding; test: XIP fragment 251-270 binding compounds – biochemical, small-molecule microarray, fluorescence 635/667 nm, 0.1 µg/mL protein, primary screen (AID 1182); conditions: fluorescent protein binding, 635 nm, higher = more signal, called active from +8 up or from −8 down
# XIP peptide (Xip251-270) = test: compounds binding XIP fragment 251-270 – biochemical, small-molecule microarray, fluorescence 635/667 nm, 0.5 µg/mL protein, primary screen (AID 1183); conditions: fluorescence 635 nm, higher = more signal
# [2] = blood-stage malaria parasite viability loss – strain 3D7, DAPI fluorescence, 100 nL, primary screen (AID 1184);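 note: parasites grown inside human red blood cells in medium with human serum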; conditions: P. falciparum 3D7 growth, 3 d, higher = more signal
# [3] = target: Homeobox protein Hox-A13 (Mus musculus) (UniProt Q62424); test: disruptors of Hoxa13 oligonucleotide interaction – biochemical, fluorescence polarization, labeled oligonucleotide, primary screen (AID 1185); conditions: Hoxa13:DNA binding, 15 min, higher = more signal, called active from +8 up or from −8 down
# [4] = blockers of DNA damage checkpoint Chk1 activation – imaging, HeLa, hydroxyurea, phospho-Chk1 antibody, percent positive cells, primary screen (AID 1186); conditions: hydroxyurea-induced phospho-Chk1 immunofluorescence imaging, higher = more signal
# [5] = blockers of DNA damage checkpoint Chk1 activation – imaging, HeLa, hydroxyurea, phospho-Chk1 nuclear intensity, primary screen (AID 1187); conditions: hydroxyurea-induced phospho-Chk1 immunofluorescence imaging, higher = more signal
# [6] = fungal growth arrest, C. neoformans – Alamar Blue, cherry-picks, dose response (AID 686998;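 active = falling signal with fitted half-maximal potency no higher than twice the top valid tested dose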); conditions: Cryptococcus neoformans growth, 24 h; series mostly up to 35 µM
# [7] = C. neoformans lysis by adenylate kinase leakage – AK release luminescence, cherry-picks, dose response (AID 687000;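 active = fitted dose curve reaches 40% lysis signal rise at or below the highest valid concentration tested for that sample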;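 note: luminescent detection of adenylate kinase leaking from lysed yeast; 0% = median neutral control signal and 100% = double that signal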); conditions: 4 h, 100% = twice the neutral-control signal; series mostly up to 15 µM
# [8] = viability loss in HepG2 hepatoma cells – cell-based, cherry-picks, set 2, cytotoxicity control, dose response (AID 687002;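 active = a dose-response fit showing signal loss, with half-maximal concentration no higher than twice the top tested dose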); conditions: ATP luminescence (CellTiter-Glo), 48 h; series mostly up to 26 µM
# [9] = viability loss in HeLa cells – cell-based, ATP luminescence, cherry-pick samples, cytotoxicity control, dose response (AID 687004;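 active = a fitted half-maximal concentration no higher than twice the top valid tested dose, with signal falling as cells die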;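 note: 0% = neutral control median and -100% = staurosporine 10 µM control median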); conditions: ATP luminescence (CellTiter-Glo), 48 h; series mostly up to 26 µM
# Chain of Homeobox protein Hox-A13 (Mus musculus) (Q62424 whole entry, looked up): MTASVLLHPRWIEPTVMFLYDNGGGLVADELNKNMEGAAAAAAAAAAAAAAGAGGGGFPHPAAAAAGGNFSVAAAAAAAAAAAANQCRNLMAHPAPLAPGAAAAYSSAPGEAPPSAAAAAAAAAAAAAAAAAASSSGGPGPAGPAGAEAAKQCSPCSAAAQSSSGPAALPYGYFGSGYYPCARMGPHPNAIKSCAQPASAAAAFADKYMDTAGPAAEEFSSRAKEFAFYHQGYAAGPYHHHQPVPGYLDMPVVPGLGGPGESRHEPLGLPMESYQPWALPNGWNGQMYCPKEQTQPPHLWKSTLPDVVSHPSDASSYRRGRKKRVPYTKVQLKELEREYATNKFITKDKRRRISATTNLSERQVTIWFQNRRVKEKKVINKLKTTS
SMILES,composite z-score [1],composite z-score (XIP peptide (Xip251-270)),z-score [2],z-score [3],z-score [4],z-score [5],outcome [6],outcome [7],outcome [8],outcome [9]
O=C1O[C@H](c2ccccc2)[C@H](c2ccccc2)N2[C@H]1[C@@H](C(=O)Nc1nc3ccccc3s1)[C@]1(C(=O)Nc3ccc(C#CC4(O)CCCCCC4)cc31)[C@H]2c1ccc(O)cc1,2.76 (inactive),0.844,-0.416,-1.04 (inactive),0.313 (inactive),0.634 (inactive),–,–,–,–
CN1C2C=C(c3ccc(CO)cc3)C(C3C(=O)N(C(N)=O)C(=O)C32)C1c1cccs1 (stereo not drawn),0.549 (inactive),0.92,-1.65,-5.19 (inactive),-1.21 (inactive),-1.11 (inactive),–,–,–,–
NC(=O)NCC#Cc1ccc2c(c1)[C@]1(C(=O)N2)[C@H](C(N)=O)[C@H]2C(=O)O[C@H](c3ccccc3)[C@H](c3ccccc3)N2[C@@H]1c1ccccc1OCCO,0.212 (inactive),0.473,0.257,-4.44 (inactive),0.113 (inactive),0.158 (inactive),inactive,inactive,inactive,inactive
CN1C(=O)C2C=CC(C(O)c3ccc(N(C)C)cc3)N(Nc3ccc([N+](=O)[O-])cc3[N+](=O)[O-])C2C1=O (stereo not drawn),0.695 (inactive),0.301,0.985,-3.89 (inactive),0.347 (inactive),-0.169 (inactive),–,–,–,–
COc1ccc([Si](C)(C)[C@H]2[C@H](CCO)O[C@@]3(C(=O)N(Cc4ccccc4)c4ccc(N5C(=O)c6cccc7cccc5c67)cc43)[C@@H]2C)cc1,1.25 (inactive),0.353,-2.48,0.2 (inactive),-1.01 (inactive),-0.207 (inactive),–,–,–,–
CC(=O)NCCCC[C@@H]1NC(=O)[C@@H]2C[C@H](C(=O)NCCCCCNC(=O)CS)[C@H](c3ccc(O)cc3)N2C1=O,0.214 (inactive),0.132,-0.59,-3.98 (inactive),1.12 (inactive),0.99 (inactive),–,–,–,–
O=C1O[C@@H](c2ccccc2)[C@@H](c2ccccc2)N2[C@@H](c3ccc(O)cc3)[C@]3(C(=O)Nc4ccccc43)[C@@H](C(=O)N3CCN(c4ncccn4)CC3)[C@H]12,1.55 (inactive),-0.278,-1.46,-2.96 (inactive),-0.231 (inactive),-0.242 (inactive),–,–,–,–
C=CCN1C(=O)[C@@]2(Cc3ccccc3)N=C(c3ccc(OCCCO)cc3)O[C@H]2c2ccccc21,1.67 (inactive),0.79,-1.92,-0.611 (inactive),-0.0856 (inactive),-0.138 (inactive),–,–,–,–
COc1ccc(CCNC(=O)[C@@]2(c3ccc([N+](=O)[O-])cc3)CC(=O)N(C(C)C)[C@@H]2c2ccc(CO)cc2)cc1,1.25 (inactive),-0.904,-0.303,-3.03 (inactive),-0.322 (inactive),-0.0259 (inactive),–,–,–,–
Cc1ccc(S(=O)(=O)N2[C@@H](c3ccccc3)C(C(=O)O)=CC[C@H]2c2ccccc2)cc1,-0.141 (inactive),0.0514,-1.02,-3.76 (inactive),-0.354 (inactive),-0.449 (inactive),–,–,–,–
COCC(=C=CC[C@H](O)c1ccc(OCCO)cc1)C[C@H](O)c1ccccn1,0.495 (inactive),-0.246,-1.14,-5.63 (inactive),-0.215 (inactive),-0.0412 (inactive),–,–,–,–
C=CCC(OC(C)=O)[C@@H]1[C@@H](N(Cc2cc3ccccc3o2)C(=O)c2ccc(C)cc2)c2cc(OCCCO)ccc2N1C(=O)c1ccc2ccccc2n1 (stereo partly drawn),0.167 (inactive),-0.442,-0.863,-1.79 (inactive),0.347 (inactive),0.295 (inactive),–,–,–,–
Cc1ccc(S[C@]2(C(=O)NCCN3CCOCC3)CC(=O)N(C3Cc4ccccc4C3)[C@@H]2c2ccc(CO)cc2I)cc1,0.669 (inactive),0.771,-0.861,-2.43 (inactive),0.18 (inactive),0.764 (inactive),–,–,–,–
O=C(N1CCCCC1)[C@@]1(CCS(=O)(=O)c2ccccc2)N=C(c2ccc(OCCCO)cc2)O[C@H]1c1ccccc1,-0.43 (inactive),0.23,-2.24,-3.65 (inactive),-0.61 (inactive),-0.262 (inactive),–,–,–,–
CO[C@H]1O[C@H](CO)[C@@H](OC(=O)Nc2ccc3c(c2)OCO3)[C@H](OC(=O)Nc2ccccc2)[C@@H]1OC(=O)Nc1ccccc1,1.06 (inactive),0.649,-1.76,-5.39 (inactive),0.171 (inactive),0.889 (inactive),–,–,–,–
COCCCNC(=O)[C@@H]1c2ccccc2C(=O)N(CC23CC4CC(CC(C4)C2)C3)[C@H]1c1ccc(CO)cc1,0.428 (inactive),-0.518,-1.95,-4.65 (inactive),-0.546 (inactive),-0.786 (inactive),–,–,–,–
CC(C)C[C@@H]1NC(=O)[C@H]2C[C@@H](C(=O)NCCCCCC[N+](C)(C)C)[C@@H](c3ccc(O)cc3)N2C1=O,0.28 (inactive),0.608,1.17,-3.14 (inactive),0.554 (inactive),0.61 (inactive),–,–,–,–
COc1cc(CO)cc(I)c1O[C@H]1C=C(C(=O)NCCO)C[C@@H](N(CC2CCCCC2)C(=O)c2cc3ccccc3oc2=O)[C@@H]1O,0.193 (inactive),0.24,1.04,-6.1 (inactive),0.113 (inactive),0.194 (inactive),–,inactive,inactive,inactive
O=C1c2ccccc2[C@](Cc2ccccc2I)(C(=O)NCC(F)(F)F)[C@H](c2ccc(CO)cc2)N1Cc1ccccc1C(F)(F)F,0.57 (inactive),0.188,0.121,-2.47 (inactive),-0.103 (inactive),0.14 (inactive),–,–,–,–
COC(=O)c1c(CC[C@@H](CO)NC(=O)N[C@H](Cn2cc(-c3cncn3C)nn2)C(C)C)oc(C(C)=O)c1C(=O)OC,1.88 (inactive),-0.0139,-2.19,3.03 (inactive),-0.139 (inactive),0.233 (inactive),–,–,–,–
CO[C@]12C=C(Br)[C@@H](C[C@@H]1c1ccccc1)[C@@]1(CO1)C2=O,0.484 (inactive),0.521,-1.03,-0.507 (inactive),-0.655 (inactive),-0.337 (inactive),–,–,–,–
